The source of these data is PubChem BioAssay (NCATS).

For assay [1], the target named is Glutathione peroxidase 1 (Homo sapiens) (UniProt P07203). Briefly: Primary qHTS Assay for Inhibitors of Recombinant Selenoprotein Glutathione Peroxidase 1 (GPX1) (AID 1845191). Further: nearly all actives have a fitted effect of over 65% in size. On activity, negative = inhibition: on the % scale 0 is the no-effect control and ±100 the full control effect. To be noted: recombinant GPX1, GR-coupled NADPH fluorescence, 15 min; series mostly up to 27.7 µM. The procedure, abridged: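 GPX1 10 nM, GR 100 nM, GSH 1 mM, NADPH 0.5 mM, CHP 0.5 mM (final). 30-min cpd preincubation, RT. Ex340/Em450 read t=0, t=15 min.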
A general note: In qHTS, concentration-response curves come from the screen itself.

The target of assay [2] is Phospholipid hydroperoxide glutathione peroxidase GPX4 (Homo sapiens) (UniProt P36969). Briefly: Primary qHTS Assay for Inhibitors of Recombinant Selenoprotein Glutathione Peroxidase 4 (GPX4) (AID 1845192). Further: nearly all actives have a fitted effect of over 65% in size. On activity change, negative = inhibition: on the % scale 0 is the no-effect control and ±100 the full control effect. To be noted: recombinant GPX4, GR-coupled NADPH fluorescence, 15 min; series mostly up to 27.8 µM. The procedure, abridged: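 qHTS, GR-coupled: GPX4 200 nM + cpd 30 min RT → GSH 1 mM, NADPH 0.5 mM, GR 100 nM → CHP 0.5 mM start; fluor 340/450 at t0 and t15 min; no-enzyme wells as control.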

Assay [3] addresses Luciferin 4-monooxygenase (Photinus pyralis) (UniProt P08659). Description: Primary firefly luciferase (FLuc) qHTS assay for identification of artifact compounds. (AID 1845220). Further: nearly all actives have a fitted effect of over 60% in size.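 On activity change, negative = inhibition: plate controls were DMSO vehicle for no effect and no enzyme for full effect.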 To be noted: purified firefly luciferase, luminescence, 5 min; series mostly up to 54.1 µM. The gist of the method:
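qHTS, 15 min compound preincubation with substrate (10 uM luciferin, 10 uM ATP) at RT, then 10 nM FLuc; 5 min; luminescence; % inhibition vs no-enzyme/DMSO controls, 4-parameter Hill fit.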

A short description of assay [4]: Primary fluorescence-based thiol-reactive (MSTI) qHTS assay for identification of artifact compounds. (AID 1845221). Further: nearly all actives have a fitted effect of over 65% in size. Further: potency means the concentration at half of the fitted maximal effect. To be noted: MSTI thiol-reactivity probe, 1 h; series mostly up to 53.8 µM. The procedure, abridged: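 One-hour, room-temperature, dark incubation of compound with 4 uM MSTI in PBS (pH 7.4, 2% DMSO) precedes a fluorescence read at 525 nm excitation, 598 nm emission; Hill-equation fitting yields concentration-response values.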

For assay [5], the system named is Nanoluciferase (engineered Oplophorus gracilirostris luciferase). Description: Primary Nanoluciferase (NLuc) qHTS assay for identification of artifact compounds. (AID 1845222). To be noted: NLuc-conditioned medium, Nano-Glo luminescence, 5 min; series mostly up to 54.1 µM. The gist of the method:
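Luminescence read-out of secreted NLuc in S16 cell conditioned medium (1:55); compounds tested with 15 min RT preincubation, then Nano-Glo substrate 1:100, 5 min. % inhibition vs no-enzyme and DMSO controls, 4-parameter Hill fit.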

The nature of assay [6]: Primary redox qHTS assay for identification of artifact compounds. (AID 1845223).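 Further: 0% = DMSO and 100% = reference compound.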 To be noted: Amplex Red/HRP redox cycling with DTT, fluorescence; series mostly up to 53.8 µM. The procedure, abridged:
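Redox-cycling detection via DTT (250 uM final) oxidation coupled to Amplex Red (25 uM)/HRP (250 mU/mL) in HBSS. 15 min preincubation plus 30 min after DTT, room temperature. Ex/Em 525/598 nm; 4-parameter Hill fit against DMSO and 10 uM DA3003.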

Unmarked numbers belong to inactive results. Results filed as inconclusive are left out. The source made the active and inactive calls. The call rests on the fitted dose curve; in most records, active means well fitted curve in the direction sought with a large enough effect; inconclusive means small, poorly fitted or top-dose-only effect, or another doubt; inactive means no such curve, though single readings can be large; an effect the other way counts as inactive or inconclusive. Where a SMILES comes first, the peptide text is derived from it. [ ]: non-standard residue; d: D form. ξ: configuration not given here. ξTyr(βOH) = NC(C(=O)O)C(O)c1ccc(O)cc1

Glutathione peroxidase 1 (Homo sapiens), sequence (P07203 whole entry, looked up): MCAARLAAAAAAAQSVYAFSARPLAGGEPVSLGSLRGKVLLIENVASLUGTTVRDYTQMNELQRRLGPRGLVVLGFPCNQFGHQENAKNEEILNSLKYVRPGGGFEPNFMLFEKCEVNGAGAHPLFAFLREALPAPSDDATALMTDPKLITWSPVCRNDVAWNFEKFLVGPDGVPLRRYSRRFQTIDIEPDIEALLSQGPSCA
Phospholipid hydroperoxide glutathione peroxidase GPX4 (Homo sapiens), sequence (P36969 whole entry, looked up): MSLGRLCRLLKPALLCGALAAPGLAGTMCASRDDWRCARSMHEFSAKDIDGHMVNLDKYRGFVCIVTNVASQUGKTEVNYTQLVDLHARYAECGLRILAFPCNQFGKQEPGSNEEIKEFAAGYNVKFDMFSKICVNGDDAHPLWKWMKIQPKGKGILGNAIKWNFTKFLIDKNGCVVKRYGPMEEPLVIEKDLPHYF

Take `COC(=O)C1=COC(O[C@@H]2O[C@H](CO)[C@@H](O)[C@H](O)[C@H]2O)/C(=C\COC(=O)/C=C/c2ccccc2)C1CC(=O)OCCc1ccc(O)cc1` (some centres undefined): the Potency entry in assay [1], in assay [2], in assay [3], in assay [4], in assay [5] and in assay [6] was “inactive” throughout.

As to `CC(CC(C)O[C@@H]1O[C@H](CO)[C@@H](O)[C@H](O)[C@H]1O)OC(=O)/C=C/c1ccc(O)cc1` (some centres undefined), the Potency result in assay [1], in assay [2], in assay [3], in assay [5] and in assay [6] was “inactive” throughout. Also, the Potency in assay [4] was 4.62 µM (active).

On to `C[C@@H]1O[C@@H](O[C@H]2[C@@H]3C=CO[C@@H](O[C@@H]4O[C@H](CO)[C@@H](O)[C@H](O)[C@H]4O)[C@@H]3[C@@]3(CO)O[C@@H]23)[C@H](O)[C@H](OC(=O)/C=C/c2ccc(O)cc2)[C@H]1OC(=O)/C=C/c1ccc(O)cc1`, for which the Potency result in assay [1], in assay [2], in assay [3], in assay [4] and in assay [6] was “inactive” each time.

With `CCCCNc1nc(N)c2[nH]c(=O)n(Cc3ccc(OCCN(C)C)nc3)c2n1`, the Potency entry in assay [1], in assay [2], in assay [3] and in assay [5] was “inactive” in each case.

As to `CC(C)C1NC(=O)CNC(=O)C2CCCN2C(=O)C(Cc2c[nH]c3ccccc23)NC(=O)CNC(=O)C(C(O)c2ccc(O)cc2)NC(=O)CNC1=O` (centres undefined) (cyclo(G[ξTyr(βOH)]GWPGV); configuration not given here), the Potency entry in assay [1], in assay [2], in assay [3], in assay [4] and in assay [6] was “inactive” each time.

As to `C[C@]12CC[C@@H]3c4ccc(O)cc4CC[C@H]3[C@@H]1C[C@@H](O[C@@H]1O[C@H](C(=O)O)[C@@H](O)[C@H](O)[C@H]1O)[C@@H]2O`, the Potency entry in assay [1], in assay [2], in assay [3], in assay [4] and in assay [6] was “inactive” in each case.

For the compound `CC1=C[C@@H]2[C@H]3[C@@H]4O[C@@](C)(CC[C@H]4O)[C@H]3CC(=O)[C@]23C(=O)N[C@@H](CC(C)C)[C@@H]3[C@@H]1C`, the Potency result in assay [1], in assay [2], in assay [3] and in assay [5] was “inactive” in each case.

As to `CC1(C)C=Cc2c(ccc3c2N=C2C(C)(C)[C@@H]4C[C@]56CCCN5C(=O)[C@@]4(C[C@]23O)NC6=O)O1`, the Potency entry in assay [1], in assay [2], in assay [3], in assay [4] and in assay [6] was “inactive” in each case.

As for `C[C@@H]1O[C@@H](O[C@H]2[C@H](O)[C@@H](O)[C@H](OC(=O)[C@]34CCC(C)(C)C[C@H]3C3=CCC5[C@@]6(C)CC[C@H](O[C@@H]7O[C@H](C(=O)O)[C@@H](O)[C@H](O)[C@H]7O)C(C)(C)C6CC[C@@]5(C)[C@]3(C)CC4)O[C@@H]2CO)[C@H](O)[C@H](O)[C@H]1O` (some centres undefined), the Potency entry in assay [1] and in assay [2] was “inactive” each time. For the same compound, in assay [3], the activity change, negative = inhibition was -16.1% [at 11.6 µM]. Also, the activity, negative = inhibition in assay [5] is -3.67% [at 11.6 µM].

With `CC(C(=O)Nc1cc(C#N)ccc1CCCC(=O)O)c1ccc(F)c2ccccc12` (centres undefined), the Potency entry in assay [1], in assay [2], in assay [3], in assay [4] and in assay [6] was “inactive” in each case.

`CC(CNS(=O)(=O)C(C)C)c1ccc(-c2ccc(C#N)cc2)cc1` (centres undefined): the Potency entry in assay [1], in assay [2], in assay [3], in assay [4] and in assay [6] was “inactive” in each case.

In the case of `CNC(=O)c1ccc2c(c1)CCO[C@H]2CCN1CCN(c2ccc(C(N)=O)cc2)CC1`, the Potency entry in assay [1], in assay [2], in assay [3], in assay [4] and in assay [6] was “inactive” throughout.

For the compound `Cc1c(F)cc(C(=O)NC2CC2)cc1-c1ccc(C(=O)NCC(C)(C)C)cn1`, the Potency entry in assay [1], in assay [2], in assay [3], in assay [4] and in assay [6] was “inactive” in each case.

Regarding `CN1CCc2cc(Cl)c(O)cc2[C@@H](c2cccc3c2OCC3)C1`, the Potency result in assay [1], in assay [2], in assay [3], in assay [4] and in assay [6] was “inactive” each time.

For `C=C1CC23CC1CCC2C12OC(=O)C(C)(C(O)CC1O)C2C3C(=O)O` (centres undefined), the Potency entry in assay [1], in assay [2], in assay [3] and in assay [5] was “inactive” each time.

For the compound `COc1cc(/C=C/C(=O)O[C@@H]2O[C@H](CO)[C@@H](O)[C@H](O)[C@H]2O)ccc1O`, the Potency entry in assay [1], in assay [2], in assay [3] and in assay [6] was “inactive” throughout. Moreover, in assay [4], the Potency is 4.65 µM (active).

In the case of `O=C(Cc1ccc(Cl)cc1)Nc1cnccc1C(=O)O`, the Potency entry in assay [1], in assay [2], in assay [3], in assay [4] and in assay [6] was “inactive” throughout.

Take `O=C(O)[C@H](Cc1ccccc1)Oc1ccc(-c2ccccc2)cc1`: the Potency result in assay [1], in assay [2], in assay [3], in assay [4] and in assay [6] was “inactive” each time.

On to `C/C=C/C=C/C=C/C(=O)N(C)C(C(=O)NC(C)C(=O)N1CCCC1C(N)=O)C(C)C` (centres undefined), for which the Potency result in assay [1], in assay [2], in assay [3] and in assay [5] was “inactive” in each case.

Regarding `OC[C@H]1O[C@@H](OC[C@H]2O[C@@H](OCc3ccccc3)[C@H](O)[C@@H](O)[C@@H]2O)[C@H](O)[C@@H](O)[C@@H]1O`, the Potency result in assay [1], in assay [2], in assay [3] and in assay [5] was “inactive” in each case.

As for `Oc1ccc2c(-c3c(-c4ccccn4)nn4c3CCC4)ccnc2c1`, the Potency entry in assay [1], in assay [2], in assay [3] and in assay [5] was “inactive” throughout.

For `CC1=C(CO)CC(C(C)C2CCC3C4CC=C5CC(OC6OC(COC7OC(CO)C(O)C(O)C7O)C(O)C(O)C6O)CC(O)C5(C)C4CCC23C)OC1=O` (centres undefined), the Potency result in assay [1], in assay [2], in assay [3], in assay [4] and in assay [6] was “inactive” throughout.

Consider `C=C1CCC2(C(=O)OC3OC(CO)C(O)C(O)C3O)CCC3(C)C(=CCC4C5(C)CCC(OC6OC(CO)C(OC7OC(C)C(O)C(O)C7O)C(OC7OCC(O)C(O)C7O)C6O)C(C)(C)C5CCC43C)C2C1` (centres undefined), for which the Potency entry in assay [1] and in assay [2] was “inactive” throughout. The activity change, negative = inhibition in assay [3] was 3.5% [at 11.6 µM]. Also, in assay [5], the activity, negative = inhibition was 0.389% [at 11.6 µM].
